In PubChem BioAssay AID861 (The Scripps Research Institute Molecular Screening Center, 2007):
In all, about 200,000 compounds went through this assay and about 360 (0.18%) were called active. Rule as the data show it: active = inhibition above about 25%; inactive = the rest. The sample as a whole holds a higher share of actives than the screen did.

Biological target: Toll-like receptor 4 (Homo sapiens) + Myeloid differentiation primary response protein MyD88 (Homo sapiens) (UniProt O00206+Q99836)
Sequence (O00206 whole entry, looked up): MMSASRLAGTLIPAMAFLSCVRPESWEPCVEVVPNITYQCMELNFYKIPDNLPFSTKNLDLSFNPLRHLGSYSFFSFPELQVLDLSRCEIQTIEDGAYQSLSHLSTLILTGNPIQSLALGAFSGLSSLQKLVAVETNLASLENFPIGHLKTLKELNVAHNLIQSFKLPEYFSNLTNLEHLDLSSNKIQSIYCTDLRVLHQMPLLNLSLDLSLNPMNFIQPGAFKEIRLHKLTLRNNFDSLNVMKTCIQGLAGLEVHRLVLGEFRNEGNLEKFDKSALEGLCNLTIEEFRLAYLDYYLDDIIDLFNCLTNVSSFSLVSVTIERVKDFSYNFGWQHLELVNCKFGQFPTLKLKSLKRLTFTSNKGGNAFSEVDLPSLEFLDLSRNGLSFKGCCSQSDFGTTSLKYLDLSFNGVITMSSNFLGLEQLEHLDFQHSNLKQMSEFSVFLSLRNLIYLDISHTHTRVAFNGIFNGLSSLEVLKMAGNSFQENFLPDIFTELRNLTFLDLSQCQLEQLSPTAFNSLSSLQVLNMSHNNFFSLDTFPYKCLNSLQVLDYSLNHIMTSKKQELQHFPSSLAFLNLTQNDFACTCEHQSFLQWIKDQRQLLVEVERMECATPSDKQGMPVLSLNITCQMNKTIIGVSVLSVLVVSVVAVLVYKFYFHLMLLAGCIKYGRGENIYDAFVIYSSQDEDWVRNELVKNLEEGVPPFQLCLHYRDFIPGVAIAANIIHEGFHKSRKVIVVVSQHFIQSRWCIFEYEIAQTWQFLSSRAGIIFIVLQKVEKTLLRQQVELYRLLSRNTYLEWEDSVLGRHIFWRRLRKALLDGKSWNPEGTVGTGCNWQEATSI
Sequence (Q99836 whole entry, looked up): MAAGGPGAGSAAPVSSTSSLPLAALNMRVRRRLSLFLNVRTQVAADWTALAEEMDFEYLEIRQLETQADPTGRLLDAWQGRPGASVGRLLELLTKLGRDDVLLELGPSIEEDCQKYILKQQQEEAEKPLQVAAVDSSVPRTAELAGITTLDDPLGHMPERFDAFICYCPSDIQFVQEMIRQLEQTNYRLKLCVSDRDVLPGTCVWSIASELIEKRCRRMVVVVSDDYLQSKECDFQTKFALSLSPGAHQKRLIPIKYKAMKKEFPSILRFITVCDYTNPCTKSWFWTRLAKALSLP
Assay: disruptors of TLR4 binding to MyD88 – cell-based, HeLa CL3-4, BLA complementation, FRET ratio, primary screen (AID 861);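 also: 0% = vehicle and 100% = reference inhibitor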
Conditions: HeLa CL3-4 TLR4/MyD88 BLA complementation, at 8.4 µM, hits give high values

Structure (SMILES)	inhibition
Fc1cccc(F)c1CN1CCN(Cc2c(F)cccc2F)CC1	6.5% (inactive)
COc1ccc(CN2CCN(c3ccccc3F)CC2)c(OC)c1	29.3% (active)
CC(C)c1ccc(O)c(CN2CCN(c3ccccc3)CC2)c1	-8.07% (inactive)
CCOc1ccc(C2SCC(=O)Nc3c2c(C)nn3C2CCOC(C)(C)C2)cc1 (stereo not given)	-12% (inactive)
CN(C)CCCN=Cc1c(O)n(Cc2ccco2)c(=O)[nH]c1=O	-1.36% (inactive)
